In PubChem BioAssay (NCI):
Compounds without any hit were thinned out: in the full panel of roughly 83,000, 20% have a hit.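 96-well plates, one dose, 48 hours. Percent growth reported; active if below 10.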 Activity calls are given as the source filed them.

What was measured:
Experiment in all cases: NCI-60 one-dose screen, 48 h (100 = growth as untreated, 0 = no growth, -100 = all killed)
Details in all cases: 10 µM unless noted
SR leukemia = system: SR leukemia
RPMI-8226 leukemia = system: RPMI-8226 leukemia
OVCAR-8 ovarian = system: OVCAR-8 ovarian
OVCAR-5 ovarian = system: OVCAR-5 ovarian
OVCAR-4 ovarian = system: OVCAR-4 ovarian
SK-OV-3 ovarian = system: SK-OV-3 ovarian
IGROV1 ovarian = system: IGROV1 ovarian
OVCAR-3 ovarian = system: OVCAR-3 ovarian
HS 578T breast = system: HS 578T breast
NCI/ADR-RES ovarian = system: NCI/ADR-RES ovarian
T-47D breast = system: T-47D breast
BT-549 breast = system: BT-549 breast
MDA-MB-435 melanoma = system: MDA-MB-435 melanoma
SW-620 colon = system: SW-620 colon
MCF7 breast = system: MCF7 breast
HCT-116 colon = system: HCT-116 colon
HCC-2998 colon = system: HCC-2998 colon
KM12 colon = system: KM12 colon

Measured: growth

CC[C@H](CO)Nc1nc(NCc2ccccc2)n2ncc(C(C)C)c2n1
active: SR leukemia -44.9% | RPMI-8226 leukemia -40.6% | OVCAR-3 ovarian 5.88% | HS 578T breast 7.24% | BT-549 breast -28.1% | SW-620 colon 1.96% | MCF7 breast 2.6% | HCC-2998 colon -27.9% | KM12 colon 1.41%
inactive: OVCAR-8 ovarian 28.6% | OVCAR-5 ovarian 22.4% | OVCAR-4 ovarian 11.8% | SK-OV-3 ovarian 51.5% | IGROV1 ovarian 14.5% | NCI/ADR-RES ovarian 19.5% | T-47D breast 28.3% | MDA-MB-435 melanoma 11.3% | HCT-116 colon 13.7%

CN1CCCCC1CCN1c2ccccc2Sc2ccc(Cl)cc21 (stereo unspecified)
active: SR leukemia -22.5%
inactive: RPMI-8226 leukemia 56.5% | OVCAR-8 ovarian 63% | OVCAR-5 ovarian 91.8% | OVCAR-4 ovarian 57.1% | SK-OV-3 ovarian 59.1% | IGROV1 ovarian 45.5% | OVCAR-3 ovarian 81.6% | HS 578T breast 72.5% | NCI/ADR-RES ovarian 72.9% | T-47D breast 71.1% | BT-549 breast 73.8% | MDA-MB-435 melanoma 27% | SW-620 colon 73.4% | MCF7 breast 21.6% | HCT-116 colon 30.6% | HCC-2998 colon 61.1% | KM12 colon 60%

CC[C@H](Nc1ncnc(N)c1C(N)=O)c1nc2cccc(NCc3ccc(C(=O)NO)cc3)c2c(=O)n1-c1ccccc1
inactive: SR leukemia 12% | RPMI-8226 leukemia 51% | OVCAR-8 ovarian 69.4% | OVCAR-5 ovarian 95.5% | OVCAR-4 ovarian 99% | SK-OV-3 ovarian 91.9% | IGROV1 ovarian 71% | OVCAR-3 ovarian 73.1% | HS 578T breast 69.7% | NCI/ADR-RES ovarian 106% | T-47D breast 42.1% | BT-549 breast 88.6% | MDA-MB-435 melanoma 81.8% | SW-620 colon 66.8% | MCF7 breast 82.8% | HCT-116 colon 67% | HCC-2998 colon 86.1% | KM12 colon 89.6%

CCOC(=O)CC(C)=N
inactive: SR leukemia 120% | RPMI-8226 leukemia 113% | OVCAR-8 ovarian 108% | OVCAR-5 ovarian 107% | OVCAR-4 ovarian 100% | SK-OV-3 ovarian 111% | IGROV1 ovarian 132% | OVCAR-3 ovarian 112% | HS 578T breast 107% | NCI/ADR-RES ovarian 112% | T-47D breast 109% | BT-549 breast 103% | MDA-MB-435 melanoma 113% | SW-620 colon 101% | MCF7 breast 95.6% | HCT-116 colon 102% | HCC-2998 colon 117% | KM12 colon 120%

CCCCCn1cnc2c(=S)nc[nH]c21
inactive: SR leukemia 112% | RPMI-8226 leukemia 81.9% | OVCAR-8 ovarian 118% | OVCAR-5 ovarian 121% | OVCAR-4 ovarian 86.5% | SK-OV-3 ovarian 98.7% | IGROV1 ovarian 116% | OVCAR-3 ovarian 124% | HS 578T breast 101% | NCI/ADR-RES ovarian 113% | T-47D breast 90.8% | BT-549 breast 129% | MDA-MB-435 melanoma 105% | SW-620 colon 97.8% | MCF7 breast 98.4% | HCT-116 colon 106% | HCC-2998 colon 122% | KM12 colon 109%

CC1=CC(=O)CC(C)(C)[C@@]1(O)/C=C/[C@@H](C)O
inactive: SR leukemia 111% | RPMI-8226 leukemia 109% | OVCAR-8 ovarian 90.1% | OVCAR-5 ovarian 103% | OVCAR-4 ovarian 106% | SK-OV-3 ovarian 113% | IGROV1 ovarian 107% | OVCAR-3 ovarian 108% | HS 578T breast 105% | NCI/ADR-RES ovarian 95.6% | T-47D breast 91.7% | BT-549 breast 105% | MDA-MB-435 melanoma 102% | SW-620 colon 105% | MCF7 breast 84.6% | HCT-116 colon 101% | HCC-2998 colon 94.7% | KM12 colon 102%

COc1ccc(/C=C2\N=C3SC=C(N)N3C2=O)cc1
inactive: OVCAR-8 ovarian 35.7% | OVCAR-5 ovarian 59.9% | OVCAR-4 ovarian 21.5% | SK-OV-3 ovarian 45.6% | OVCAR-3 ovarian 24.2% | HS 578T breast 50.4% | NCI/ADR-RES ovarian 42.3% | BT-549 breast 11.8% | SW-620 colon 21.9% | MCF7 breast 13.4% | HCC-2998 colon 40.9% | KM12 colon 46.9%
active: SR leukemia -21.3% | RPMI-8226 leukemia -28.8% | IGROV1 ovarian 9.81% | T-47D breast 9.75% | MDA-MB-435 melanoma 9.59% | HCT-116 colon -6.91%

CN1CCN(Cc2ccc(NC(=O)c3[nH]ncc3Nc3ncnc4c3CCC4)cc2)CC1
active: SR leukemia -18.6% | RPMI-8226 leukemia -9.23% | OVCAR-5 ovarian -0.195% | OVCAR-4 ovarian 6.83% | OVCAR-3 ovarian -5.87% | BT-549 breast -7.15% | SW-620 colon 7.76% | HCT-116 colon 5.79% | KM12 colon 6.55%
inactive: OVCAR-8 ovarian 11.9% | SK-OV-3 ovarian 24.5% | IGROV1 ovarian 19.2% | HS 578T breast 16.1% | NCI/ADR-RES ovarian 71.7% | T-47D breast 32.3% | MDA-MB-435 melanoma 29.6% | MCF7 breast 11.3% | HCC-2998 colon 13.1%

CCCN(CCC)CN(CCC)CCC
inactive: SR leukemia 101% | RPMI-8226 leukemia 99.9% | OVCAR-8 ovarian 105% | OVCAR-5 ovarian 102% | OVCAR-4 ovarian 117% | SK-OV-3 ovarian 102% | IGROV1 ovarian 111% | OVCAR-3 ovarian 92.1% | HS 578T breast 98.8% | NCI/ADR-RES ovarian 105% | T-47D breast 102% | BT-549 breast 91.4% | MDA-MB-435 melanoma 99.4% | SW-620 colon 103% | MCF7 breast 93% | HCT-116 colon 95.7% | HCC-2998 colon 104% | KM12 colon 101%

CCNS(=O)(=O)c1ncnc2nc[nH]c12
inactive: SR leukemia 101% | RPMI-8226 leukemia 92% | OVCAR-8 ovarian 114% | OVCAR-5 ovarian 102% | OVCAR-4 ovarian 102% | SK-OV-3 ovarian 108% | IGROV1 ovarian 96.9% | OVCAR-3 ovarian 113% | HS 578T breast 144% | NCI/ADR-RES ovarian 99.7% | T-47D breast 104% | BT-549 breast 129% | MDA-MB-435 melanoma 101% | SW-620 colon 101% | MCF7 breast 102% | HCT-116 colon 117% | HCC-2998 colon 114% | KM12 colon 119%

O=C(O)c1c([N+](=O)[O-])cnc2ccccc12
inactive: SR leukemia 135% | RPMI-8226 leukemia 108% | OVCAR-8 ovarian 96.2% | OVCAR-5 ovarian 99.1% | OVCAR-4 ovarian 107% | SK-OV-3 ovarian 93% | IGROV1 ovarian 106% | OVCAR-3 ovarian 118% | HS 578T breast 113% | NCI/ADR-RES ovarian 96.7% | T-47D breast 83.5% | BT-549 breast 96.7% | MDA-MB-435 melanoma 102% | SW-620 colon 101% | MCF7 breast 93% | HCT-116 colon 97.5% | HCC-2998 colon 100% | KM12 colon 111%

CCCCCCCCCc1cc(CN2CCCCC2)c(O)c(CN2CCCCC2)c1
active: SR leukemia 7.18%
inactive: RPMI-8226 leukemia 23.7% | OVCAR-8 ovarian 76.6% | OVCAR-5 ovarian 59.8% | OVCAR-4 ovarian 41.3% | SK-OV-3 ovarian 78.3% | IGROV1 ovarian 75.9% | OVCAR-3 ovarian 41.9% | HS 578T breast 72.7% | NCI/ADR-RES ovarian 58.3% | T-47D breast 19.8% | BT-549 breast 70.1% | MDA-MB-435 melanoma 78.4% | SW-620 colon 69.8% | MCF7 breast 44% | HCT-116 colon 39.1% | HCC-2998 colon 68.2% | KM12 colon 50.6%

Cc1cc(-c2nc3ccccc3s2)ccc1NC(=O)COc1ccc(Cl)cc1
inactive: SR leukemia 87.5% | RPMI-8226 leukemia 72.1% | OVCAR-8 ovarian 105% | OVCAR-5 ovarian 65.5% | OVCAR-4 ovarian 56.5% | SK-OV-3 ovarian 104% | IGROV1 ovarian 31.6% | OVCAR-3 ovarian 120% | HS 578T breast 117% | NCI/ADR-RES ovarian 93.3% | T-47D breast 18.9% | BT-549 breast 105% | MDA-MB-435 melanoma 113% | SW-620 colon 106% | MCF7 breast 17.5% | HCT-116 colon 76.7% | HCC-2998 colon 91.8% | KM12 colon 118%

CC1CN(C(C)C)C(=S)N(c2ccccc2)C1=O (stereo unspecified)
inactive: SR leukemia 108% | RPMI-8226 leukemia 120% | OVCAR-8 ovarian 97.6% | OVCAR-5 ovarian 90.7% | OVCAR-4 ovarian 112% | SK-OV-3 ovarian 106% | IGROV1 ovarian 81.5% | OVCAR-3 ovarian 99.4% | HS 578T breast 98% | NCI/ADR-RES ovarian 92.7% | T-47D breast 166% | BT-549 breast 101% | MDA-MB-435 melanoma 96.3% | SW-620 colon 108% | MCF7 breast 96.7% | HCT-116 colon 89.4% | HCC-2998 colon 101% | KM12 colon 109%

CC(C)(C)n1cc(-c2ccnc(NCCNS(=O)(=O)c3ccccc3)c2)c(-c2cccc(O)c2)n1
inactive: SR leukemia 27.3% | RPMI-8226 leukemia 22.2% | OVCAR-8 ovarian 67.2% | OVCAR-5 ovarian 78.4% | OVCAR-4 ovarian 60.6% | SK-OV-3 ovarian 88.4% | IGROV1 ovarian 76% | OVCAR-3 ovarian 74.4% | HS 578T breast 62.4% | NCI/ADR-RES ovarian 74.8% | T-47D breast 24.3% | BT-549 breast 26.4% | MDA-MB-435 melanoma 68.3% | SW-620 colon 16.2% | MCF7 breast 36.5% | HCT-116 colon 47.2% | HCC-2998 colon 47.5% | KM12 colon 42.8%

COc1cnc2c(c1)C(=O)c1c-2n(CCCN2CCNCC2)c(=O)c2cc([N+](=O)[O-])ccc12
active: SR leukemia -21.7% | RPMI-8226 leukemia -37.1% | OVCAR-8 ovarian -52.8% | OVCAR-5 ovarian -77.9% | OVCAR-4 ovarian -77.1% | SK-OV-3 ovarian 3.11% | IGROV1 ovarian -58.3% | OVCAR-3 ovarian -83.1% | NCI/ADR-RES ovarian -44.3% | T-47D breast -52.2% | MDA-MB-435 melanoma -92% | SW-620 colon -70% | MCF7 breast -63.5% | HCT-116 colon -93.6% | KM12 colon -75.5%
inactive: HS 578T breast 70.7% | BT-549 breast 21.7% | HCC-2998 colon 36.2%

CCOC(=O)c1c2c(n3ccc(NC(=O)CCN4CCOCC4)cc13)C(=O)c1ncccc1C2=O
inactive: RPMI-8226 leukemia 31.8% | OVCAR-8 ovarian 48% | OVCAR-5 ovarian 88.9% | OVCAR-4 ovarian 37% | SK-OV-3 ovarian 36.6% | IGROV1 ovarian 31.3% | HS 578T breast 52% | NCI/ADR-RES ovarian 40.5% | T-47D breast 32.6% | BT-549 breast 58.3% | MDA-MB-435 melanoma 19.4% | SW-620 colon 37.2% | HCT-116 colon 21.8% | HCC-2998 colon 42.5% | KM12 colon 46.2%
active: SR leukemia -2.96% | OVCAR-3 ovarian 4.63% | MCF7 breast -31.7%
